Bioassay records (PubChem BioAssay)
A selection: hits, their analogues and other compounds. The true share with any hit is near 21%.
Shiga inhibitor: Shiga toxin inhibition. Vero cells, Shiga toxin protein synthesis inhibition reporter. inhibition, % at 38.7 µM. 290,000 compounds, 9.2% hits; in the data active means inhibition mostly above about 28%, no sharp cut-off; inactive means mostly below about 43%; further: 0% is about no effect
NS1 inh: blocks influenza NS1 protein function; AID 2326; Potency, µM (series often up to 46.1 µM), for the others: at the top dose activity, positive = more growth; 270,000 compounds, 0.4% hits; calls by dose curve; further: potency means the concentration at half of the fitted maximal effect; actives are rising curves; nearly all actives have a fitted effect of over 50% in size
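Compounds were scored for reversing the slow growth caused by influenza A NS1 in S. cerevisiae, measured by optical density at 600 nm. Assay medium contained 2% galactose at pH 6.0; NS1-free yeast of the same strain were the positive control.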
Pf growth 48h: inhibits P. falciparum growth in the first generation, 48 h | P. falciparum luciferase growth in erythrocytes, 48 h | Potency, µM (top dose mostly 28.7 µM), without a hit: at the highest dose activity change, negative = inhibition, usual class: inhibitors | 310,000 compounds, 5.9% hits | AID 504832; further: potency means the concentration at half of the fitted maximal effect; on the % scale 0 is the no-effect control and ±100 the full control effect
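Erythrocytes infected with P. falciparum carrying an integrated firefly luciferase reporter (2% hematocrit, 0.1% parasitemia final) were exposed to compounds in RPMI 1640 with 0.5% Albumax at 37 C, 5% CO2. Growth inhibition was scored as reduced luminescence.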
CHX counter: affects cycloheximide protein synthesis inhibition readout, counter-screen; cell reporter, cycloheximide protein synthesis inhibition counterscreen; 300,000 compounds, 12% hits; max response, %; AID 2314; in the data active means max response mostly above about 13%, no sharp cut-off; inactive means mostly below about 14%; further: read at 38.3 µM for the half of the compounds with a filed dose; 0% is about no effect
Pf growth 96h: inhibits malaria parasite growth, 96 h; P. falciparum luciferase reporter growth, 96 h; AID 504834; Potency, µM (top dose mostly 28.7 µM), for the others: at the top dose activity change, negative = inhibition, usual class: inhibitors; 320,000 compounds, 6.9% hits; further: potency means the concentration at half of the fitted maximal effect; on the % scale 0 is the no-effect control and ±100 the full control effect
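Two-generation exposure (96 h) targets delayed-death phenotype. Reporter parasites carrying integrated firefly luciferase, in red cells at 2% hematocrit and 0.05% parasitemia final, kept at 37 C, 5% CO2; luminescence loss indicates inhibition.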
Giardia FBPA inh: Giardia lamblia aldolase inhibition; A8B2U2; purified Giardia FBPA; Potency, µM (highest dose often 59.6 µM), for the others: top-dose activity, negative = inhibition, most hits filed as inhibitors; 290,000 compounds, 0.71% hits; further: potency means the concentration at half of the fitted maximal effect; on the % scale 0 is the no-effect control and ±100 the full control effect; nearly all actives have a fitted effect of over 55% in size
Target sequence (A8B2U2 whole entry, looked up): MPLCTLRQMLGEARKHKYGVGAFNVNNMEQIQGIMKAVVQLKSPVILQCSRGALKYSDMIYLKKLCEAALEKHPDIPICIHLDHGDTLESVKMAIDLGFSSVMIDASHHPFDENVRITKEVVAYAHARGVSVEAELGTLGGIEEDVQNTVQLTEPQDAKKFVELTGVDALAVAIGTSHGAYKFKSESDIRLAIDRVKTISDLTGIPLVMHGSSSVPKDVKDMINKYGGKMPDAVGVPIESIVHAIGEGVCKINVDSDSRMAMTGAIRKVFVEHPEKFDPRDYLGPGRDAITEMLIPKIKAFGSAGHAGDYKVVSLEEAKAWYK
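40 nM FBPA preincubated 10 min at RT with compound (up to 57.5 uM final), then substrate plus GAPDH/TPI/NAD/arsenate coupling and diaphorase/resazurin added. Fluorescence read after 20 min at RT, 525/598 nm.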
* hit, by the source's call; ? = inconclusive; . = no result given; [ ] = another dose, or the depositor's remark. Unless noted, the call rests on the fitted dose curve; in most records, active means well fitted curve in the direction sought with a large enough effect; inconclusive means small, poorly fitted or top-dose-only effect, or another doubt; inactive means no such curve, though single readings can be large; an effect the other way counts as inactive or inconclusive.

SMILES	Shiga inhibitor	NS1 inh	Pf growth 48h	CHX counter	Pf growth 96h	Giardia FBPA inh
Cc1nc(-c2ccc(F)cc2)c(CC(=O)Nc2ccc(C)c(S(=O)(=O)N3CCOCC3)c2)s1	-8	8%	8.3µM*	2	9.3µM*	.
COc1cc(OC)c2cc(C(=O)N/N=C/c3ccccc3O)[nH]c2c1	5	1%	.	-1	4.7µM*	-7%
CCOC(=O)/C(C#N)=C/Nc1ccccc1OC	43*	-8%	68%	25*	3%	0%
CC(=O)c1c(C(C)=O)c(C)n(-c2ccc(C)c(NC(=O)c3ccccc3Cl)c2)c1C	-5	-13%	?	-2	2.9µM*	-9%
CC(=O)N1CCCN(Cc2cn(-c3ccc(C)cc3)nc2-c2ccc(F)cc2)CC1	17	-4%	?	8	6%	3%
CC(C)(C)c1ccc(NC(=O)CSc2nnc(-c3n[nH]c4ccccc34)o2)cc1	37*	9%	80%	26	11%	-24%
Cn1c(/C=C/c2ccc(Cl)cc2Cl)c([N+](=O)[O-])c(=O)n(C)c1=O	-4	-2%	4.7µM*	-1	42%	11%
COc1ccc(-c2noc(N3CCC(C(=O)Nc4ccccc4OC)CC3)n2)cc1	24	6%	?	8	3%	-13%
O=C(COc1ccc(/C=N/NC(=O)c2ccccc2O)cc1)Nc1ccc([N+](=O)[O-])cc1	-12	8%	-7%	-1	12µM*	8%
Cc1ccc(C(=O)N2CC=C(c3ccccc3)CC2)o1	.	.	13µM*	.	-5%	.
O=C(Nc1ccc2c(c1)OCO2)c1noc2c1CCCC2	53*	-14%	202%	33*	48%	-22%
CCc1nc2ccc(C(=O)N3CCN(c4ccccc4F)CC3)cc2nc1CC	-1	7%	-7%	-1	?	.
O=C(Nc1c(Cl)ccc2nsnc12)c1ccc([N+](=O)[O-])o1	51*	-18%	?	41*	?	-10%
COc1ccc(-c2ccc3c(c2)c(-c2cccs2)c(-c2cc(OC)cc(OC)c2)n3C)cc1	.	.	2.6µM*	.	?	.
COc1ccc(-c2csc(N3CCN(C(=O)c4ccccc4)CC3)n2)cc1	13	25%	-25%	-2	?	-4%
O=C(CSc1nc2ccccc2o1)c1cc2ccccc2oc1=O	89*	-7%	33%	25*	?	2%
Cc1ccc(-c2nnc(SCC(=O)N3CCOCC3)nc2-c2ccc(C)cc2)cc1	-27	-8%	?	-4	?	-4%
COCCN1CCC(CNCc2cn(-c3cc(C)ccc3C)nc2-c2ccccc2)C1 (stereo unspecified)	1	2%	4.7µM*	4	?	2%
Cc1ccc(NC2CCCN(C(=O)c3cccc4nccnc34)C2)cc1C (stereo unspecified)	8	7%	-15%	-1	62%	.
CSc1cccc(NC(=O)CSc2nc3ccccc3o2)c1	63*	-59%	-5%	40*	40%	-8%
O=C(Nc1ccc(Oc2ncccn2)cc1)c1ccco1	43	-8%	40%	13	21%	-1%
CCOC(=O)[C@@H]1C(c2c(OC)cc(OC)cc2OC)=NO[C@@H]1C(=O)OCC	13	-9%	1%	0	13%	0%
O=C(N/N=C/c1cc2c(cc1Br)OCO2)c1cccnc1	31	.	0%	14	-19%	1%
Cc1ccc(C(=O)OCC(=O)NNC(=O)c2ccccc2)c(O)c1	24	-4%	0%	-2	34%	.
CC(C)(C)c1cc(C(=O)NNC(=O)Nc2cccc(Cl)c2)n(Cc2ccccc2)n1	-7	0%	?	-1	9.3µM*	2%
SMILES	Shiga inhibitor	NS1 inh	Pf growth 48h	CHX counter	Pf growth 96h	Giardia FBPA inh
COc1cccc(CC2(CO)CCN(Cc3ccc4cccc(F)c4n3)CC2)c1	-6	-3%	0%	-2	-103%	-4%
Cc1ccc(-c2nn3c(C)nnc3c3ccccc23)cc1S(=O)(=O)NCCO	6	4%	-18%	-1	27%	4%
O=C(CCn1nnc2ccccc21)N1CCN(c2ccccc2)CC1	78*	-2%	38%	27	-11%	0%
COc1ccccc1N1CCN(/N=C/c2ccc(Cl)c([N+](=O)[O-])c2)CC1	43*	-16%	64%	55*	336%	-1%
O=[N+]([O-])c1cc(C(F)(F)F)cc([N+](=O)[O-])c1NCCCNc1ccc([N+](=O)[O-])c2cccnc12	-11	28%	?	-7	4.1µM*	-12%
CN(Cc1cccnc1)C(=O)c1cc(S(=O)(=O)Nc2ccccc2F)ccc1Cl	.	.	5%	.	3%	.
Cc1cccc(NC(=O)CSc2nc(-c3ccco3)nc3cc(=O)[nH]n23)c1	.	.	?	.	-29%	.
CC1(CCBr)C(=O)N(c2ccccc2)c2ccccc21 (stereo unspecified)	.	17%	-13%	-3	13µM*	-9%
